Screening data as filed in PubChem.
Nrf2 block: Nrf2 qHTS screen for inhibitors; A549 ARE-Fluc reporter, luciferase luminescence, 18-24 h; Potency, µM (doses to about 46 µM), most hits filed as inhibitors; 2.1% of 360,000 active; AID 504444, 2011; note: nearly all actives have a fitted effect of over 60% in size
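A549 ARE_Fluc cells, 5000/well, 5% FBS OPTI-MEM; compounds in dose-response, 18-24 h at 37 °C/5% CO2; CellTiter-Fluor viability read (Ex 405/Em 525), then BugLite luciferase luminescence = Nrf2 activity.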
B2AR arrestin: qHTS assay of beta-arrestin-biased ligands of beta2-adrenergic receptor; Beta-2 adrenergic receptor (Homo sapiens), P07550; beta-arrestin recruitment to beta2AR, cell-based reporter; Potency, µM (top dose mostly 46.1 µM), hits mostly activators; 0.02% of 330,000 active; AID 492947, 2010; note: nearly all actives have a fitted effect of over 65% in size
Target sequence (P07550 whole entry, looked up): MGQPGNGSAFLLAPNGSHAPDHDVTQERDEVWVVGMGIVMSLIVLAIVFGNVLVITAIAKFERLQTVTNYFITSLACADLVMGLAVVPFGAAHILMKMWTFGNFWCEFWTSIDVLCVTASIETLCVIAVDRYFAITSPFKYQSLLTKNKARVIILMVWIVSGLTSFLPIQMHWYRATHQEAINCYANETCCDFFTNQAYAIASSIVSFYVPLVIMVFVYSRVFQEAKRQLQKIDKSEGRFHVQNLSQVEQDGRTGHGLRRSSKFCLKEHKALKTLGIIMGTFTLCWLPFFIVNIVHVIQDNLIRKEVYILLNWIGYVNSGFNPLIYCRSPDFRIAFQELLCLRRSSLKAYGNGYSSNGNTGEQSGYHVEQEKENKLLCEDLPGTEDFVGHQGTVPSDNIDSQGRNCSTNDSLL
Nrf2 activator: qHTS of Nrf2 Activators; AREc32 ARE-luciferase reporter (MCF7-derived line), luminescence, 24 h; Potency, µM (doses to about 46.1 µM), most hits filed as activators; 0.31% of 410,000 active; AID 624171, 2012; note: nearly all actives have a fitted effect of over 65% in size
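ARE activation measured as luciferase luminescence (Steady-Glo, 30 min RT) in AREc32_Fluc cells after 24 hr compound exposure at 37 deg C, 5% CO2; cells seeded overnight at 1000/well in OPTI-MEM, 5% FBS.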
A549 viability: Nrf2 qHTS screen for inhibitors: counterscreen for cytotoxicity; 0.16% of 390,000 active; Potency, µM (series often up to 46 µM), actives largely listed as inhibitors; AID 504648, 2011; A549 ARE-Fluc cells, CellTiter-Fluor viability, 18-24 h
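Cytotoxicity counterscreen: CellTiter-Fluor fluorescence was measured in A549 ARE_Fluc cells after 18-24 h of compound exposure in a concentration series. The subsequent BugLite luminescent read reports ARE-luciferase activity.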
miR-21 act: qHTS Assay for Modulators of miRNAs and/orActivators of miR-21 | 340,000 tested, under 10 active | Potency, µM (top dose mostly 38.3 µM), actives largely listed as activators | HeLa miR-21 FLuc reporter, luciferase, 48 h;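 note: miR-21 action dims this reporter so a rising signal means less miR-21 action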
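HeLa cells stably expressing CMV-driven firefly luciferase with a downstream miR-21 binding sequence, endogenously expressing miR-21, were treated with titrations (up to about 40uM final) for 48 hours at 37 degree Celsius. Luciferase luminescence was read after lysis.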
Each line names hits and unclear results; the compound was inactive in the other large screens. Rows were chosen to be rich in hits. Some 2.2% of all compounds tested hit in one or more screens of this group. Calls come from the whole dose curve; as a rule, active = well fitted curve in the direction sought with a large enough effect; inconclusive = small, poorly fitted or top-dose-only effect, or another doubt; inactive = no such curve, though single readings can be large; an effect the other way counts as inactive or inconclusive.

O=C1c2ccccc2-c2nc3ccccc3nc21	Nrf2 block inconclusive
CCOc1ccc(NC(=O)C(c2ccccn2)N(C(=O)CCl)c2ccc(OC)cc2)cc1 (centres undefined)	Nrf2 activator inconclusive
COc1ccc(S(=O)(=O)N2CCN(CCCOc3ccc(F)cc3)CC2)cc1OC	Nrf2 block 23µM
O=S(=O)(c1ccccc1)N1CCN(CCc2ccccc2)CC1	Nrf2 block inconclusive
COc1cc(NC2CCCCC2O)c2nc(-c3ccc(Cl)cc3)ccc2c1 (centres undefined)	Nrf2 block inconclusive, A549 viability 9.2µM
CCOCCCn1c(SCC(=O)Nc2ccccc2CC)nc2ccccc2c1=O	none (no result: Nrf2 block, B2AR arrestin)
Cn1c(/C=C/c2ccc(Br)cc2)c([N+](=O)[O-])c(=O)n(C)c1=O	Nrf2 block 21µM, A549 viability inconclusive
Cc1cccc(N2CCN(C(=O)CSCc3c(C)noc3C)CC2)c1C	Nrf2 block 1.8µM
O=C(Cn1nnc(-c2ccccc2)n1)Nc1cccc(S(=O)(=O)N2CCCC2)c1	Nrf2 block 16.4µM (no result: miR-21 act)
Cc1cccc(OCC(=O)Nc2c(C(=O)N3CCN(c4ccccc4F)CC3)oc3ccccc23)c1	Nrf2 block 18.4µM, A549 viability inconclusive (no result: B2AR arrestin)
COc1ccc(/C=C/c2ccccc2)cc1C1C2C=CCCC2(C)C(=O)N1Cc1ccccc1 (centres undefined)	none (no result: B2AR arrestin, Nrf2 activator, miR-21 act)
CCOc1ccccc1OCC(=O)Nc1cccc(S(=O)(=O)N2CCCCCC2)c1	none (no result: miR-21 act)
CN(C)c1cc[n+](CC(=O)Nc2ccc(Cl)cc2)cc1	Nrf2 block 6.51µM, miR-21 act inconclusive
CCN(CC)S(=O)(=O)c1ccc(NC(=O)[C@H](CSCc2ccccc2)N2Cc3ccccc3C2=O)cc1	Nrf2 block inconclusive (no result: B2AR arrestin)
CSc1cccc(NC(=O)CN2C(=O)COc3ccc(Cl)cc32)c1	Nrf2 block 16µM (no result: B2AR arrestin)
Cc1ccc(S(=O)(=O)N2CCN(c3nc(-c4cccs4)nc4c3ncn4COC(=O)C(C)(C)C)CC2)cc1	none (no result: B2AR arrestin, Nrf2 activator, miR-21 act)
Cc1c(Cl)ccc2sc(N3CCN(C(=O)C4CC4)CC3)nc12	none (no result: Nrf2 block, B2AR arrestin)
CCCCCCCC[n+]1c(C)n(-c2ccccc2)c2ccc(NC(C)=O)cc21	Nrf2 block 12µM, miR-21 act inconclusive
Cc1ccc2oc(/N=C(\N)NC(=O)C3CC3)nc2c1	Nrf2 block inconclusive
Cc1cc(NC(=O)CN(C)S(=O)(=O)c2ccc3c(c2)CCCC(=O)N3)ccc1Br	Nrf2 block 21µM, miR-21 act inconclusive (no result: B2AR arrestin)
CC(=O)c1ccccc1OCCOc1ccccc1C(C)=O	none
O=C(C=Cc1cccs1)c1ccc(Cl)s1	Nrf2 activator 22µM (no result: B2AR arrestin, miR-21 act)
Cc1cccc(C)c1NC(=O)c1nc(S(=O)(=O)Cc2ccccc2)ncc1Cl	Nrf2 block inconclusive, Nrf2 activator inconclusive, miR-21 act inconclusive
NC(=O)C(C(=O)/C=C/c1ccc(Cl)cc1)=C1SCCS1	Nrf2 block inconclusive, Nrf2 activator 7.9µM, A549 viability inconclusive
COc1c(O)ccc(/C=N/NC(=O)c2ccc3c(c2)OCCO3)c1[N+](=O)[O-]	Nrf2 block 5.2µM
Cc1ccc2oc(/N=C(\N)NC(=O)C(C)(C)C)nc2c1	Nrf2 block 13µM
COC(=O)CN1CC(=O)c2ccccc2S1(=O)=O	none (no result: B2AR arrestin, Nrf2 activator, miR-21 act)
O=C(OCC#CCSc1nnc(-c2c[nH]c3ccccc23)o1)c1ccc(F)cc1	none (no result: B2AR arrestin, Nrf2 activator, miR-21 act)
COC(=O)c1cc(NC(=O)c2cc(C(C)(C)C)nn2Cc2ccc(F)cc2)ccc1N1CCOCC1	Nrf2 block 13µM, miR-21 act inconclusive
Cc1c(OC(C)C(=O)NCc2ccncc2)ccc2c3c(c(=O)oc12)CCCC3 (centres undefined)	Nrf2 block 23.1µM
Cc1ccc(CNC(=O)C(C)n2ccc3cc(S(=O)(=O)N4CCCC4)ccc32)cc1 (centres undefined)	Nrf2 block inconclusive (no result: B2AR arrestin)
Cc1noc(C)c1COc1cccc(C(=O)Nc2ccc(Br)cc2F)c1	Nrf2 block 23µM, A549 viability inconclusive (no result: miR-21 act)
COc1ccc(C2c3ccc(OCc4ccccc4)cc3Oc3ncn(CCN4CCOCC4)c(=N)c32)cc1OC (centres undefined)	Nrf2 block inconclusive (no result: B2AR arrestin, Nrf2 activator, miR-21 act)
COc1ccc(N(C(=O)CCl)C(C)(C(=O)Nc2c(C)cccc2C)c2ccccn2)cc1 (centres undefined)	B2AR arrestin 13µM
CN(Cc1ccccc1)c1ccc(C(CC(N)=O)NC(=O)c2ccccc2)cc1[N+](=O)[O-] (centres undefined)	Nrf2 block 10µM, A549 viability inconclusive
O=S(=O)(c1ccc(F)cc1)N1CCC(n2c(C(F)(F)F)nc3cccnc32)CC1	Nrf2 block 20.6µM (no result: B2AR arrestin)
Cc1c(C(C)C)c(=O)n(-c2ccc(S(=O)(=O)NC(C)C)cc2)n1C	Nrf2 block 18.4µM
O=S(=O)(c1ccc2ccccc2c1)N1CCN(c2nc(-c3ccccc3)nc3ccccc23)CC1	Nrf2 block inconclusive (no result: B2AR arrestin, Nrf2 activator, miR-21 act)
CCc1ccc(-c2cc(C)no2)cc1S(=O)(=O)N1CCOc2ccc(C)cc21	Nrf2 block 13µM
O=C(CCCn1c(=O)c2ccccc2n(CC(=O)Nc2cccc(Cl)c2)c1=O)NCc1ccc2c(c1)OCO2	none (no result: B2AR arrestin)
O=C1C=C(c2ccc(-c3ccccc3)cc2)C[C@@H](c2ccc(F)cc2)C1	none (no result: miR-21 act)
Cc1ccc(-n2ncc3c(NCCCN(C)C)ncnc32)cc1Cl	none (no result: Nrf2 block, B2AR arrestin)
CCOC(=O)c1ccc(NC(=O)Cn2ncc(Cl)c(Cl)c2=O)cc1	Nrf2 block inconclusive, Nrf2 activator inconclusive, miR-21 act inconclusive
COc1cccc(CNCc2cc(OC)cc(OC)c2)c1	Nrf2 block inconclusive
FC(F)(F)c1cnc(NNC(=S)Nc2ccc(Cl)cc2)c(Cl)c1	Nrf2 block 12µM, A549 viability inconclusive, miR-21 act inconclusive
O=C(Nc1nc(-c2ccccc2)cs1)c1ccc2c(=O)n3c(nc2c1)CCCCC3	Nrf2 block 5.8µM, A549 viability inconclusive
CCc1ccc(/C=C/c2c[nH]c3ccccc23)[n+](CC)c1	Nrf2 block 6.5µM, A549 viability inconclusive, miR-21 act inconclusive
COc1ccc(Nc2c3c(nc4ccc(NC(=O)/C=C/c5cccc(OC)c5OC)cc24)CCCC3)cc1OC	A549 viability inconclusive, miR-21 act inconclusive (no result: B2AR arrestin)
CCOc1ccc(CCNC(=O)CCn2ccc3cc(S(=O)(=O)N4CCCC4)ccc32)cc1	Nrf2 block 25.9µM
CCCOc1cccc(-c2cc(-c3n[nH]c(=S)n3CC)c3ccccc3n2)c1	Nrf2 block 13µM, A549 viability inconclusive
Cc1sc(-n2c(C)cc(/C=N/n3cnnc3)c2C)c(C#N)c1C	Nrf2 block 15µM
CN(C)c1cc[n+](CC(=O)Nc2ccc(Oc3ccccc3)cc2)cc1	Nrf2 block 23.1µM, miR-21 act inconclusive
O=C1CCCC2=C1C1(CCCOC1)N=C(Nc1nc3ccccc3o1)N2 (centres undefined)	Nrf2 block inconclusive (no result: B2AR arrestin, Nrf2 activator, miR-21 act)
CONC(=O)C[C@@H](C#N)NC(=O)[C@@H]1CCCN1C(=O)[C@@H](NC(=O)c1ccc(N)c(Cl)c1)C(C)(C)C	none (no result: B2AR arrestin, Nrf2 activator, miR-21 act)
CC(=O)Nc1ccc(NC(=O)CN(C)S(=O)(=O)c2ccc3c(c2)CCC(=O)N3)cc1	none
O=C(Nc1cccc(S(=O)(=O)N2CCCC2)c1)c1ccc2c(=O)n3c(nc2c1)CCCCC3	Nrf2 block 12µM, miR-21 act inconclusive
